# Results from PubChem BioAssay (EPA / NIEHS).
# Records with an inconclusive call do not appear. Active and inactive are the calls of the source. Rule for the calls, unless noted: active = hit-call score of the fitted dose curve at least 0.9, where 1 is the maximum; inactive = score below 0.9.
# Legend:
# [1] = molecular target: Paired box protein Pax-6 (Homo sapiens) (UniProt P26367); test: ATG_Pax6_CIS: Attagene CIS-FACTORIAL HepG2 Assay for human Paired Box 6 (PAX6) (AID 2282956); conditions: HepG2 CIS-FACTORIAL PAX6 reporter transcription, RNA readout; actives raise or lower the signal
# Paired box protein Pax-6 (Homo sapiens), sequence (P26367 whole entry, looked up): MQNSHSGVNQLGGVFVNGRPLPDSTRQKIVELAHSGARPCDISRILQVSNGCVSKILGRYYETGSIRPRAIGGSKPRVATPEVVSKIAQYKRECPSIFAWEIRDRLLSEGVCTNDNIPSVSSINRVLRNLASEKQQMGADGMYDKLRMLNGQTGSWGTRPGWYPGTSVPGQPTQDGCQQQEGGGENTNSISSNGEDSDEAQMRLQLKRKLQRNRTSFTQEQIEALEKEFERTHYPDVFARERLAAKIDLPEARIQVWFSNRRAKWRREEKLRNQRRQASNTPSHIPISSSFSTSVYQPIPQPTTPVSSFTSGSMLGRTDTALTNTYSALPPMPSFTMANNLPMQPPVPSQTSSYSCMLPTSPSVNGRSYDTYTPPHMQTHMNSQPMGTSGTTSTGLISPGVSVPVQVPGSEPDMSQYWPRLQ
# Procedure, shortened: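 Read-out is reporter transcript level, measured by RT-PCR with fluorescent primer extension and capillary electrophoresis after 24 h dosing of transfected HepG2 cells. Activity in either direction fitted relative to DMSO control.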
# [2] = ATG_PXRE_CIS: Attagene CIS-FACTORIAL HepG2 Assay for human Pregnane X Receptor Element (PXRE) (AID 2282957); conditions: HepG2 Attagene CIS-FACTORIAL PXRE reporter, mRNA; actives raise or lower the signal
# Procedure, shortened: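 Using HepG2 transfected with multiple reporter transcription units, endogenous factor-driven transcription was scored as reporter mRNA after 24 h exposure.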
# [3] = ATG_PPRE_CIS: Attagene CIS-FACTORIAL HepG2 Assay for human Peroxisome Proliferator-activated Response Element (PPRE) (AID 2282958); conditions: HepG2 PPRE cis-element reporter, Attagene transcription factor profiling; actives raise or lower the signal
# Procedure, shortened: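 Endogenous PPRE-driven transcription is measured in HepG2 cells carrying transfected multi-reporter constructs. Reporter transcripts are quantified by RT-PCR, HpaI digestion and capillary electrophoresis 24 h after dosing. DMSO baseline, bidirectional fit.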
# [4] = ATG_RORE_CIS: Attagene CIS-FACTORIAL HepG2 Assay for human RAR-related Orphan Receptor Element (RORE) (AID 2282959); conditions: HepG2 Attagene cis-factorial RORE reporter, mRNA; actives raise or lower the signal
# Procedure, shortened: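 RORE reporter transcripts reflecting endogenous factor activity were read after 24 h compound exposure of transfected HepG2 cells, using reverse transcription, PCR, fluorescent labelling and capillary electrophoresis sizing. Gain or loss fitted against DMSO.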
# [5] = molecular target: Transcription factor Sp1 (Homo sapiens) (UniProt P08047); test: ATG_Sp1_CIS: Attagene CIS-FACTORIAL HepG2 Assay for human Specificity Protein 1 (Sp1) (AID 2282961); conditions: HepG2 Sp1 cis-reporter transcription, actives raise or lower the signal
# Transcription factor Sp1 (Homo sapiens), sequence (P08047 whole entry, looked up): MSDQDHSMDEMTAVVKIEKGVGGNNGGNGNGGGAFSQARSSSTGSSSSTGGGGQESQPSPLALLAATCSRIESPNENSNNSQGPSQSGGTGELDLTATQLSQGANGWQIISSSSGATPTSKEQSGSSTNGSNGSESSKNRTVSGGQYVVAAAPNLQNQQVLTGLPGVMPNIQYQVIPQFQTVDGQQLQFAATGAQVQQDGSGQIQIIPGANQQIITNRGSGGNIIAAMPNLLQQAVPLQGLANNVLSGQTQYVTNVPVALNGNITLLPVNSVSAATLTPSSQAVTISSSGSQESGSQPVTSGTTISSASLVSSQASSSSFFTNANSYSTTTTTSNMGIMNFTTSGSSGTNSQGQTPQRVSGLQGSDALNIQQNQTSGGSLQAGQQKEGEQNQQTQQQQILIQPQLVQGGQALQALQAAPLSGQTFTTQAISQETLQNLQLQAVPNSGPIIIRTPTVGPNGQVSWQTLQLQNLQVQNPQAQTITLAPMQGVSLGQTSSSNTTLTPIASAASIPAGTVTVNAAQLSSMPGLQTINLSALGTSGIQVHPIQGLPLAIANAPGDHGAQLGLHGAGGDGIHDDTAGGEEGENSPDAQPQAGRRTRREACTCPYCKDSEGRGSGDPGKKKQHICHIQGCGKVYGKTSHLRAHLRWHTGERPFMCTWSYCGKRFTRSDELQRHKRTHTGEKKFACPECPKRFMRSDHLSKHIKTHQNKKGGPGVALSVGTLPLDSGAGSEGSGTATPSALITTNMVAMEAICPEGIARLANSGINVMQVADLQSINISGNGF
# Procedure, shortened: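 Read-out is reporter transcript level, measured by RT-PCR and fluorescent capillary electrophoresis after 24 h chemical treatment. System: transiently transfected HepG2 cells reporting endogenous transcription factor activity; gain or loss fitted against DMSO baseline.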
# [6] = ATG_SREBP_CIS: Attagene CIS-FACTORIAL HepG2 Assay for human Sterol Regulatory Element Binding (SREBP) (AID 2282962); conditions: HepG2 Attagene cis-factorial SREBP reporter, mRNA; actives raise or lower the signal
# Procedure, shortened: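 Endogenous SREBP activity read as cis-element-driven reporter transcript in transiently transfected HepG2, 24 h post-dosing; quantified via RT-PCR plus capillary electrophoresis of fluorescent fragments. Gain or loss of signal fitted relative to DMSO baseline.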
# [7] = molecular target: Signal transducer and activator of transcription 3 (Homo sapiens) (UniProt P40763); test: ATG_STAT3_CIS: Attagene CIS-FACTORIAL HepG2 Assay for human Signal Transducer and Activator of Transcription 3 (STAT3) (AID 2282963); conditions: HepG2, Attagene cis-factorial STAT3 reporter transcription; actives raise or lower the signal
# Signal transducer and activator of transcription 3 (Homo sapiens), sequence (P40763 whole entry, looked up): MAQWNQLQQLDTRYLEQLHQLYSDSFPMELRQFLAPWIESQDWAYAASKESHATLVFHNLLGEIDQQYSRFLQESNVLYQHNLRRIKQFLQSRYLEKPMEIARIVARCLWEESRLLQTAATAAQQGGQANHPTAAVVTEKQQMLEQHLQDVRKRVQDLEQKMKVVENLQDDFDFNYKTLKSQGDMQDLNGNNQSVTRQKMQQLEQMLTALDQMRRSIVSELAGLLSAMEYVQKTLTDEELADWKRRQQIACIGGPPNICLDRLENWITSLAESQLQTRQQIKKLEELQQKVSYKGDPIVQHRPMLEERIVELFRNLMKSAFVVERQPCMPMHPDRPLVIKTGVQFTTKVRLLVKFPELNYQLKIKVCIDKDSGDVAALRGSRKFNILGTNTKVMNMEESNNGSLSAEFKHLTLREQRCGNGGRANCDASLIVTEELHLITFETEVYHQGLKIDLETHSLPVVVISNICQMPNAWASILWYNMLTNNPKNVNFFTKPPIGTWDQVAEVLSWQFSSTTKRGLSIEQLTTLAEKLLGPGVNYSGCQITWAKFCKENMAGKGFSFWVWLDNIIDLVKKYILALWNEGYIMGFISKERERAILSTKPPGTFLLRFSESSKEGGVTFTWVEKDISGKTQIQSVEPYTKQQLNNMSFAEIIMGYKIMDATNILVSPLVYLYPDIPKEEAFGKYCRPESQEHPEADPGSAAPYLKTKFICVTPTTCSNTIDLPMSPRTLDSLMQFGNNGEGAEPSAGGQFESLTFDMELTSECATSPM
# Procedure, shortened: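 Cis-factorial format: endogenous transcription factors in HepG2 drive transfected reporter units. After 24 h treatment, reporter RNA was reverse-transcribed, amplified, FAM-labelled and HpaI-digested before CE analysis; activity scored in both directions against DMSO.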
# [8] = ATG_TA_CIS: Attagene CIS-FACTORIAL HepG2 Assay for human TA Basal Promoter (AID 2282964); conditions: HepG2 Attagene CIS-factorial TA basal promoter reporter; actives raise or lower the signal
# Procedure, shortened: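 Transient MRTU transfection of HepG2 preceded 24 h compound exposure. Reporter mRNA levels were then read by RT-PCR with capillary electrophoresis, and this background-control endpoint was fitted bidirectionally to DMSO.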
# [9] = ATG_TCF_b_cat_CIS: Attagene CIS-FACTORIAL HepG2 Assay for human T-Cell-Factor with beta-catenin (TCF/b-cat) (AID 2282965); conditions: HepG2 TCF/beta-catenin cis-reporter transcription, actives raise or lower the signal
# Procedure, shortened: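 Endogenous transcription factor activity is captured through cis-promoter reporter constructs transiently introduced into human HepG2 liver cells. Induced reporter mRNA is measured after 24 h and fitted bidirectionally relative to DMSO.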
# [10] = ATG_TAL_CIS: Attagene CIS-FACTORIAL HepG2 Assay for human TAL Basal Promoter (AID 2282966); conditions: HepG2 Attagene cis-factorial TAL promoter reporter; actives raise or lower the signal;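 note: background control endpoint measuring basal TAL promoter reporter mRNA not a specific factor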
# Procedure, shortened: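 After 24 hours of chemical exposure, transfected HepG2 cells yielded RNA that was converted to 6-FAM-labelled, HpaI-digested reporter fragments for capillary electrophoresis. Values derive from bidirectional fitting against DMSO controls.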
# [11] = ATG_TGFb_CIS: Attagene CIS-FACTORIAL HepG2 Assay for human Transforming Growth Factor (TGF) (AID 2282967); conditions: HepG2 Attagene CIS TGFb reporter, mRNA transcription; actives raise or lower the signal
# Procedure, shortened: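 After a 24-hour incubation with compound, transfected HepG2 cells were lysed for RNA; reporter cDNA was amplified, fluorescently end-labeled and separated by CE. DMSO served as baseline for bidirectional fits.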
# [12] = ATG_VDRE_CIS: Attagene CIS-FACTORIAL HepG2 Assay for human Vitamin D Receptor Element (VDRE) (AID 2282968); conditions: HepG2 VDRE cis-reporter transcription, actives raise or lower the signal
# Procedure, shortened: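 Measures endogenous factor activity through cis-element-driven reporter transcripts in transiently transfected HepG2. Cells are treated 24 h; reporter mRNA is quantified by RT-PCR and capillary electrophoresis; fitting is bidirectional.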
# [13] = molecular target: Steroid hormone receptor ERR1 (Homo sapiens) (UniProt P11474); test: ATG_ERRa_TRANS: Attagene TRANS-FACTORIAL HepG2 Assay for human Estrogen-Related Receptor alpha (ERRa) (AID 2282971; active = hit-call score of the fitted dose curve at least 0.9, where 1 is the maximum); conditions: HepG2 Attagene TRANS reporter, ERRa transactivation
# Steroid hormone receptor ERR1 (Homo sapiens), sequence (P11474 whole entry, looked up, the tested form may be a part): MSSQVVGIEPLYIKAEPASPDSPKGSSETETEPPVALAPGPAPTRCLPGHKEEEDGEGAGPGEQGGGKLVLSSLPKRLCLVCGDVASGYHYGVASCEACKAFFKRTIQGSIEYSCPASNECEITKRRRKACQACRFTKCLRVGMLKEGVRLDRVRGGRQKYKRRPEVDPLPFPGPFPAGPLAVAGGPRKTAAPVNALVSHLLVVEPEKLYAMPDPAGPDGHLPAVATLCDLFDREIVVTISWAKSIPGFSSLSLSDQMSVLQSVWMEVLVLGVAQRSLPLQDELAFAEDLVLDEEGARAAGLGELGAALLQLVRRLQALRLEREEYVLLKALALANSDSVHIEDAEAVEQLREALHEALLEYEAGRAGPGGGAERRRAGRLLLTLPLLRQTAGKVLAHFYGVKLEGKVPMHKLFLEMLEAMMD
# Procedure, shortened: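 Reporter transcript induction was quantified by RT-PCR and capillary electrophoresis of FAM-labelled, HpaI-cut products after 24 h treatment of HepG2 cells carrying transiently transfected GAL4-UAS reporter units and an exogenous ERRa-Gal4 fusion; activity scored as increase over DMSO.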
# [14] = molecular target: X-box-binding protein 1 (Homo sapiens) (UniProt P17861); test: ATG_Xbp1_CIS: Attagene CIS-FACTORIAL HepG2 Assay for human X-box Binding Protein 1 (XBP1) (AID 2282972); conditions: HepG2 XBP1 cis-element reporter, Attagene multiplex; actives raise or lower the signal
# X-box-binding protein 1 (Homo sapiens), sequence (P17861 whole entry, looked up): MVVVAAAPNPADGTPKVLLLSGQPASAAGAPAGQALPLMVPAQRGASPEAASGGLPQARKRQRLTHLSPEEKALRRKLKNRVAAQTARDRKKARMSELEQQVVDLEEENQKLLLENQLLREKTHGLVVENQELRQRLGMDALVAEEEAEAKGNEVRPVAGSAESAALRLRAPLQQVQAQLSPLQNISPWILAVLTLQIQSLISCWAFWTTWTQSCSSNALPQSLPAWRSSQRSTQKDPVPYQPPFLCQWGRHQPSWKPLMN
# Procedure, shortened: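 Reporter transcripts were quantified by RT-PCR with fluorescent primer extension and capillary electrophoresis after 24 h chemical exposure. Cells: transiently transfected HepG2 carrying cis-regulated reporter constructs; data fitted bidirectionally relative to DMSO.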
# [15] = ATG_M_19_TRANS: Attagene TRANS-FACTORIAL HepG2 Assay for M19 Transcription Factor (Internal Marker) (AID 2282974; active = hit-call score of the fitted dose curve at least 0.9, where 1 is the maximum); conditions: HepG2 Attagene TRANS-FACTORIAL M19 internal marker reporter
# Procedure, shortened: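 Background-control readout: after 24 h chemical exposure of transfected HepG2 carrying GAL4-driven reporter units, RNA was reverse-transcribed, amplified, fluorescently labeled and sized by capillary electrophoresis; gain-of-signal fit against DMSO.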
# [16] = ATG_GAL4_TRANS: Attagene TRANS-FACTORIAL HepG2 Assay for GAL4 (Internal Marker) (AID 2282976; active = hit-call score of the fitted dose curve at least 0.9, where 1 is the maximum); conditions: HepG2 Attagene TRANS GAL4 internal marker reporter
# Procedure, shortened: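 First, HepG2 cells were transfected with reporter units under GAL4-UAS control. Next, they were treated with chemical for 24 h. Finally, RNA was reverse-transcribed, PCR-amplified, FAM-labelled and resolved by capillary electrophoresis, with induction scored against DMSO.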
# [17] = ATG_Sox_CIS: Attagene CIS-FACTORIAL HepG2 Assay for human SRY-box transcription factor (SOX) (AID 2282960); conditions: HepG2 Attagene cis-factorial SOX reporter, mRNA; actives raise or lower the signal
# Procedure, shortened: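 Reporter transcripts, measured by RT-PCR and capillary electrophoresis of labelled fragments, report endogenous SOX transcription factor activity. Transiently transfected human HepG2 cells receive chemical for 24 h; changes in either direction are fitted relative to DMSO.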
# [18] = molecular target: Estrogen receptor (Homo sapiens) (UniProt P03372); test: ATG_ERa_TRANS: Attagene TRANS-FACTORIAL HepG2 Assay for human Estrogen Receptor alpha (ERa) (AID 2282970; active = hit-call score of the fitted dose curve at least 0.9, where 1 is the maximum); conditions: HepG2 Attagene TRANS ERa GAL4 reporter, mRNA
# Estrogen receptor (Homo sapiens), sequence (P03372 whole entry, looked up, the tested form may be a part): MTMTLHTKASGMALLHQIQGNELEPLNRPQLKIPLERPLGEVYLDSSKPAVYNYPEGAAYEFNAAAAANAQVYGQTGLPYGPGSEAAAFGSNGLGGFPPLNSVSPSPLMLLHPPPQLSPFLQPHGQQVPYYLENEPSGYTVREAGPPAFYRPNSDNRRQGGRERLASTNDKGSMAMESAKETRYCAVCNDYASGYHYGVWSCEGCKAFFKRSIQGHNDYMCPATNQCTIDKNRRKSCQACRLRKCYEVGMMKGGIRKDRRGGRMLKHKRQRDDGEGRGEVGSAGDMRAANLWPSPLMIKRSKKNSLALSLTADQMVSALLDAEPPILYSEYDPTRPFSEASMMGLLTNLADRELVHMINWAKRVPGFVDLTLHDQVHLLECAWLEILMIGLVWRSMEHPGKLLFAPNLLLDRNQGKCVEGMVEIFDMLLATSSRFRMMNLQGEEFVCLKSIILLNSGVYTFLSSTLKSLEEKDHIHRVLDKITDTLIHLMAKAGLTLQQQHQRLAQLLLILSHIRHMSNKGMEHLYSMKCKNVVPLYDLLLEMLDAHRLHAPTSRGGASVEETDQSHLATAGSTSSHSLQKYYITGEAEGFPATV
# Procedure, shortened: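 Liver-derived HepG2 cells expressing chimeric nuclear receptor-Gal4 proteins from transient transfection were exposed for 24 hours. Gain of reporter mRNA signal versus DMSO, read by capillary electrophoresis of FAM-labelled PCR products, was recorded.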
# [19] = molecular target: Nuclear receptor subfamily 1 group I member 3 (Homo sapiens) (UniProt Q14994); test: ATG_CAR_TRANS: Attagene TRANS-FACTORIAL HepG2 Assay for human Constitutive Androstane Receptor (CAR) (AID 2282969; active = hit-call score of the fitted dose curve at least 0.9, where 1 is the maximum;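 note: activators raise reporter mRNA above DMSO so AC50 marks induction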); conditions: HepG2 Attagene TRANS-FACTORIAL CAR reporter
# Nuclear receptor subfamily 1 group I member 3 (Homo sapiens), sequence (Q14994 whole entry, looked up, the tested form may be a part): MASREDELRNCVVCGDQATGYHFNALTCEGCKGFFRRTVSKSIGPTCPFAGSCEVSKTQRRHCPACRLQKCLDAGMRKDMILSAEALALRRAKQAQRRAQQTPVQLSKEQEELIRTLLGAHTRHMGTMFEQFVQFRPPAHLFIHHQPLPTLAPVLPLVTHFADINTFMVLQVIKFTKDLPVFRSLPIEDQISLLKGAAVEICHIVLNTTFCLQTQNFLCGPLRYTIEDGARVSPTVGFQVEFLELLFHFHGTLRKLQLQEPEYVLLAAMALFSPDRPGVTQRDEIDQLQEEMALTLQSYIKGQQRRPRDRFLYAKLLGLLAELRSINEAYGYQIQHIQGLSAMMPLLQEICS
# Procedure, shortened: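 Signal is reporter mRNA induction relative to DMSO, measured 24 h after dosing by RT-PCR with fluorescent primer extension and capillary electrophoresis. Human HepG2 liver cells carried transiently transfected chimeric NR-Gal4/GAL4-UAS reporter constructs.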
compound,measurement,setting,value
CCCCCCCCCCCSCC(=O)O,AC50,[1],100 µM (active)
same,outcome,[2],inactive
same,AC50,[3],5.09 µM (active)
same,AC50,[4],51.6 µM (active)
same,AC50,[5],151 µM (active)
same,AC50,[6],25.1 µM (active)
same,outcome,[7],inactive
same,AC50,[8],98 µM (active)
same,outcome,[9],inactive
same,AC50,[10],100 µM (active)
same,AC50,[11],100 µM (active)
same,AC50,[12],80.2 µM (active)
same,outcome,[13],inactive
same,AC50,[14],100 µM (active)
same,outcome,[15],inactive
same,outcome,[16],inactive
CCOC(F)(F)C(F)(F)C(F)(F)C(F)(F)F,outcome,[1],inactive
same,outcome,[2],inactive
same,outcome,[3],inactive
same,outcome,[4],inactive
same,outcome,[17],inactive
same,outcome,[6],inactive
same,outcome,[7],inactive
same,outcome,[9],inactive
same,outcome,[10],inactive
same,outcome,[11],inactive
same,outcome,[12],inactive
same,outcome,[14],inactive
same,outcome,[16],inactive
C1=CCCC1,outcome,[1],inactive
same,outcome,[2],inactive
same,outcome,[3],inactive
same,outcome,[4],inactive
same,outcome,[17],inactive
same,outcome,[6],inactive
same,outcome,[7],inactive
same,outcome,[8],inactive
same,outcome,[9],inactive
same,outcome,[10],inactive
same,outcome,[11],inactive
same,outcome,[12],inactive
same,outcome,[18],inactive
same,outcome,[14],inactive
same,outcome,[15],inactive
same,outcome,[16],inactive
CCC(CO)CO,outcome,[1],inactive
same,outcome,[2],inactive
same,outcome,[3],inactive
same,outcome,[4],inactive
same,outcome,[5],inactive
same,outcome,[6],inactive
same,outcome,[7],inactive
same,outcome,[8],inactive
same,outcome,[9],inactive
same,outcome,[10],inactive
same,outcome,[11],inactive
same,outcome,[12],inactive
same,outcome,[18],inactive
same,outcome,[14],inactive
same,outcome,[15],inactive
same,outcome,[16],inactive
CC=C1CC2C=CC1C2 (stereo not given),outcome,[1],inactive
same,AC50,[2],3.1 µM (active)
same,outcome,[3],inactive
same,outcome,[4],inactive
same,outcome,[5],inactive
same,outcome,[6],inactive
same,outcome,[7],inactive
same,outcome,[8],inactive
same,outcome,[9],inactive
same,outcome,[10],inactive
same,outcome,[11],inactive
same,outcome,[12],inactive
same,outcome,[14],inactive
same,outcome,[15],inactive
Cc1ccc(C(C)c2ccc(C)c(C)c2)cc1C,outcome,[1],inactive
same,AC50,[2],3.88 µM (active)
same,outcome,[3],inactive
same,outcome,[4],inactive
same,outcome,[17],inactive
same,AC50,[6],147 µM (active)
same,outcome,[7],inactive
same,outcome,[9],inactive
same,AC50,[10],123 µM (active)
same,outcome,[11],inactive
same,outcome,[12],inactive
same,outcome,[19],inactive
same,outcome,[18],inactive
same,outcome,[14],inactive
same,outcome,[15],inactive
O=S(=O)(O)c1cc(S(=O)(=O)O)c2ccc3c(S(=O)(=O)O)cc(S(=O)(=O)O)c4ccc1c2c43,outcome,[1],inactive
same,outcome,[2],inactive
same,outcome,[3],inactive
same,outcome,[4],inactive
same,outcome,[17],inactive
same,outcome,[5],inactive
same,outcome,[6],inactive
same,outcome,[9],inactive
same,outcome,[10],inactive
same,outcome,[11],inactive
same,outcome,[12],inactive
same,outcome,[18],inactive
same,outcome,[13],inactive
same,outcome,[14],inactive
same,outcome,[15],inactive
